The record followed here is PubChem BioAssay (Tox21).

A short description of test [1]: qHTS assay to identify small molecule antagonists of the thyroid receptor (TR) signaling pathway (AID 743065). Also: nearly all actives have a fitted effect of over 55% in size. Also: potency is read from the fitted curve at half-maximal effect. An outline of the steps: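 Antagonism measured as loss of luciferase signal in GH3 cells stably carrying a TRE-luciferase reporter, co-treated with compound and T3 (1 nM final) for 23.5 h at 37 C. Viability was read in the same well by CellTiter-Fluor.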

Test [2] deals with thyroid hormone receptor (rat, GH3 cells). The test is described as follows: qHTS assay to identify small molecule agonists of the thyroid receptor (TR) signaling pathway (AID 743066; calls by dose curve; also: potency is read from the fitted curve at half-maximal effect).
Test [3] in a line: qHTS assay to identify small molecule antagonists of the estrogen receptor alpha (ER-alpha) signaling pathway - cell viability counter screen (AID 743074; calls by dose curve;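 also: HEK293 cells carrying ER-alpha-UAS-bla reporter stimulated with 17beta-estradiol; nearly all actives have a fitted effect of over 45% in size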; also: potency is read from the fitted curve at half-maximal effect).
A short description of test [4]: qHTS assay to identify small molecule antagonists of the estrogen receptor alpha (ER-alpha) signaling pathway using the BG1 cell line - cell viability counter screen (AID 743081).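 Also: compound given together with 17beta-estradiol as the ER stimulus; nearly all actives have a fitted effect of over 45% in size.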 Also: potency is read from the fitted curve at half-maximal effect.
In test [5] the target is Aromatase (Homo sapiens) (UniProt P11511). Nature of the test: qHTS assay to identify aromatase inhibitors (AID 743083). Also: nearly all actives have a fitted effect of over 55% in size. Also: potency is read from the fitted curve at half-maximal effect.
Test [6] in a line: qHTS assay to identify aromatase inhibitors - cell viability counter screen (AID 743084).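 Also: cells stimulated with testosterone during compound exposure; nearly all actives have a fitted effect of over 55% in size.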 Also: potency is read from the fitted curve at half-maximal effect.
Test [7] can be described thus: qHTS assay to identify small molecule antagonists of the estrogen receptor alpha (ER-alpha) signaling pathway using the BG1 cell line (AID 743080; calls by dose curve;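 also: BG1 cells stimulated with 17beta-estradiol alongside compound; nearly all actives have a fitted effect of over 25% in size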; also: potency is read from the fitted curve at half-maximal effect). The note with it: BG1Luc4E2 ERE-luciferase antagonist mode, luminescence; activity change, negative = inhibition: at 70.3 µM (top of the series). Put shortly: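 Readout is ONE-Glo luminescence, taken 30 min at room temperature after reagent addition, preceded by a CellTiter-Fluor viability read; BG1-Luc-4E2 cells had received compound and 17beta-estradiol for 21.5 h at 37 C.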

Test [8] deals with Estrogen receptor (Homo sapiens) (UniProt P03372). The test is described as follows: qHTS assay to identify small molecule antagonists of the estrogen receptor alpha (ER-alpha) signaling pathway (AID 743069; active = well fitted curve in the direction sought with a large enough effect in the signal ratio in the repeat runs, not every such curve was filed as active; inconclusive = weak or mixed curves, or effect the other way; inactive = no such curve, though single readings can be large or run the other way; the % refers to the signal ratio; also: potency is read from the fitted curve at half-maximal effect). An outline of the steps: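 Antagonist mode: compounds in DMSO were co-added with 17beta-estradiol to ER-alpha-bla HEK293 cells (2% charcoal-stripped serum) and left 18 h at 37C. Reporter inhibition was measured as FRET fluorescence after 2 h LiveBLAzer substrate at room temperature.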

Test [9] shares this target. Nature of the test: qHTS assay to identify small molecule agonists of the estrogen receptor alpha (ER-alpha) signaling pathway (AID 743075; calls by dose curve;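 also: HEK293 GripTite cells with ER-alpha and UAS-driven beta-lactamase reporter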).
Test [10] shares this target. Nature of the test: qHTS assay to identify small molecule agonists of the estrogen receptor alpha (ER-alpha) signaling pathway using the BG1 cell line (AID 743079). Also: nearly all actives have a fitted effect of over 20% in size.

Where “and” joins values, the source holds several entries; their conditions need not be identical. Equal values may be shown once. Where a structure was tested more than once in an assay, its records may differ in their call. Calls of active or inactive are those of the source. Unless noted, calls follow the shape of the dose curve; as a rule, active = well fitted curve in the direction sought with a large enough effect in the repeat runs; inconclusive = weak or mixed curves; inactive = no such curve, though single readings can be large; an effect the other way counts as inactive or inconclusive.
% is scaled to controls: 0 for no effect and ±100 for the full control effect.

Estrogen receptor (Homo sapiens), sequence (P03372 whole entry, looked up): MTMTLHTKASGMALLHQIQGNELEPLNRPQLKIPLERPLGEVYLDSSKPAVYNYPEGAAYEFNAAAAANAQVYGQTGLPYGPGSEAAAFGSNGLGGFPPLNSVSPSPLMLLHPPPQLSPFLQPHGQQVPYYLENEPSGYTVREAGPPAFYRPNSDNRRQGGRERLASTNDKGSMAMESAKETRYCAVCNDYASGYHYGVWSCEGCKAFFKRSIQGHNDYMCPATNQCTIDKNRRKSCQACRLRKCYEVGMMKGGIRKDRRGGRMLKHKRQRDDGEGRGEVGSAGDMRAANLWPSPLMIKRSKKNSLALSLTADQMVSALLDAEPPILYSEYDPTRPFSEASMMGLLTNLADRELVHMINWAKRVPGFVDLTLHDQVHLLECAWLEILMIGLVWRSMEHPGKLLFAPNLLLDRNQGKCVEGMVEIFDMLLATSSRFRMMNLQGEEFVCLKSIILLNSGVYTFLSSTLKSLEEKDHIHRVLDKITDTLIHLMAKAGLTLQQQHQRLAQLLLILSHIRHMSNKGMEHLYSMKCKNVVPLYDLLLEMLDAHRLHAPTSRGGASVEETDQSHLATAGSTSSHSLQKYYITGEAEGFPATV
Aromatase (Homo sapiens), sequence (P11511 whole entry, looked up): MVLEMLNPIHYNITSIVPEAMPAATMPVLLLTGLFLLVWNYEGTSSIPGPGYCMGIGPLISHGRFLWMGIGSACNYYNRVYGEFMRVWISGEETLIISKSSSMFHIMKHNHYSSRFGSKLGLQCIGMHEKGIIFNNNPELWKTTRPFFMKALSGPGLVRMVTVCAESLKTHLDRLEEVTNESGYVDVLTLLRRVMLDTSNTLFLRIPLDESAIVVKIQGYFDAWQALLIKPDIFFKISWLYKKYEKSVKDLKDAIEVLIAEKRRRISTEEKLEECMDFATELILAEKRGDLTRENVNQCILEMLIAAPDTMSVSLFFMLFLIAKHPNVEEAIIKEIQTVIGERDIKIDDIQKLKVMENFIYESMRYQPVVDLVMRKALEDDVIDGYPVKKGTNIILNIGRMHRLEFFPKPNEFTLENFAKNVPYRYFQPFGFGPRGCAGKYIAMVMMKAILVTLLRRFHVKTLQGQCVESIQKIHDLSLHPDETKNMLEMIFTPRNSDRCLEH

Take `O=C1c2c(O)cccc2Cc2cccc(O)c21`: the Potency result in [1], in test [2], in [3], in test [4], in [5] and in test [6] was “inactive” throughout.

Regarding `CN1CCC[C@H]1c1cccnc1`, the Potency result in test [1], in test [2], in test [3], in [7], in test [4] and in test [5] was “inactive” in each case. Further, the Potency entry in test [6] is “inactive”.

For `Cc1cn([C@H]2C=C[C@@H](CO)O2)c(=O)[nH]c1=O`, the Potency entry in test [1], in test [2], in test [3], in test [4], in test [5] and in test [6] was “inactive” throughout.

In the case of `COc1ccc(OC(F)(F)F)cc1CN[C@H]1CCCN[C@H]1c1ccccc1`, the Potency in [1] is 24.3 µM (active). Besides, the Potency result in [8], in [9], in test [4] and in [6] was “inactive” each time.

Regarding `NS(=O)(=O)O`, the Potency entry in test [1], in test [2], in [3], in test [4], in test [5] and in test [6] was “inactive” each time.

Consider `Nc1c(N=Nc2ccc(-c3ccc(N=Nc4cc(S(=O)(=O)O)c5ccccc5c4N)cc3)cc2)cc(S(=O)(=O)O)c2ccccc12`, for which the Potency was 10.6 µM (active) and 30.6 µM (active) in test [1]; 13.3 µM (active) and 24.3 µM (active) in test [4]; 13.3 µM (active) and 4.32 µM (active) in test [6]. Moreover, the Potency result in test [2] and in test [3] was “inactive” in each case.

As for `CCCCCCCCCCCC[N+](C)(C)Cc1ccccc1`, the Potency was 5.31 µM (active) and 9.5 µM (active) and 11.8 µM (active) in test [1]; 10.7 µM (active) and 24.1 µM (active) and 26.7 µM (active) in test [3]; “inactive and 74.5 µM (active)” in test [4]; 29.8 µM (active) and 42.4 µM (active) and 37.4 µM (active) in test [5]; “inactive and 67.3 µM (active)” in test [6]. The Potency entry in [2] is “inactive”.

Turning to `NC(=O)n1c(O)c(C(=O)c2cccs2)c2cc(Cl)ccc21`, the Potency in test [1] is 29.8 µM (active); in [8] it was 21.3 µM [inconclusive] (active); in test [7] it was 29.8 µM (active). For the same compound, the Potency entry in test [3], in test [9] and in [6] was “inactive” throughout.

`CN(C)C(=S)SC(=S)N(C)C`: the Potency was 1.68 µM (active) and 1.57 µM (active) and 306 nM (active) in test [1]; “inactive and 49 µM (active)” in test [3]; 2.98 µM (active) and 994 nM (active) and 243 nM (active) in test [5]; 3.35 µM (active) and 994 nM (active) and 486 nM (active) in test [6]. The Potency result in test [2] and in test [4] was “inactive” each time.

In the case of `CC(=O)CC(c1ccccc1)c1c(O)c2ccccc2oc1=O` (configuration not stated), the Potency entry in test [1], in [2], in test [3] and in [4] was “inactive” throughout.

Take `CC(C)NCC(O)c1ccc(O)c(O)c1` (configuration not stated): the Potency entry in [1], in test [2], in test [3], in test [4], in test [5] and in test [6] was “inactive” in each case.

On to `CCCCNC(=O)NS(=O)(=O)c1ccc(C)cc1`, for which the Potency result in test [1], in test [2], in test [3], in test [4], in test [5] and in [6] was “inactive” in each case.

On to `CNNCc1ccc(C(=O)NC(C)C)cc1`, for which the Potency result in test [1], in test [2], in test [3], in test [4], in test [5] and in [6] was “inactive” in each case.

Turning to `C1=CC2C3C=CC(C3)C2C1` (configuration not stated), the Potency entry in test [1], in test [2], in test [4] and in test [6] was “inactive” each time.

For `O=C1NC(=O)C(c2ccccc2)(c2ccccc2)N1`, the Potency entry in test [1], in [2], in test [3], in test [4], in test [5] and in [6] was “inactive” in each case.

Regarding `Nc1ccc(S(N)(=O)=O)cc1`, the Potency entry in test [1], in test [3], in test [4], in [5] and in test [6] was “inactive” each time. Moreover, in [2], the Potency result was “inactive and 9.74 µM (active)”.

Regarding `COc1ccc2cc(S(=O)(=O)N[C@H](CC(=O)N[C@H](Cc3ccc(CN4[C@H](C)CCC[C@@H]4C)cc3)C(=O)N(C)C(C)C)c3ccc4c(c3)OCO4)ccc2c1`, the Potency is 3.65 µM (active) in [1]; 52 µM (active) in test [3]; 9.17 µM (active) in [4]; 46 µM (active) in [5]; 46 µM (active) in [6]. For the same compound, the Potency entry in test [8] is “inactive”.

As to `C=C1CC[C@H](O)C/C1=C\C=C1/CCC[C@]2(C)[C@@H]([C@H](C)CCCC(C)C)CC[C@@H]12`, in test [1], the Potency was 21.1 µM (active) and 30.4 µM (active). For the same compound, the Potency entry in test [3], in test [9], in test [10], in test [7], in test [4] and in test [5] was “inactive” each time. In addition, in test [6], the Potency result is “inactive”.

On to `C/C=C/C=C/C(=O)O`, for which the Potency result in [1], in test [2], in test [3], in test [4], in test [5] and in [6] was “inactive” throughout.

Consider `CCCCC(CC)C(=O)O` (configuration not stated), for which the Potency result in [1], in test [2], in test [3], in test [4], in test [5] and in [6] was “inactive” throughout.

For the compound `F[B-](F)(F)F`, the Potency result in test [1], in test [2], in [3], in test [4], in test [5] and in [6] was “inactive” each time.

On to `CC/C(=C(\c1ccccc1)c1ccc(OCCN(C)C)cc1)c1ccccc1`, for which the Potency in test [1] was 8.63 µM (active) [middle of 5 runs]; in [3], 48.9 µM (active) and 49.4 µM (active) and 49 µM (active); in test [6], 27.3 µM (active) [middle of 5 runs]. The Potency result in [2] and in test [4] was “inactive” each time.

Consider `CCCC[P+](CCCC)(CCCC)CCCC`, for which the Potency result in test [1], in test [2], in [3], in [4], in [5] and in [6] was “inactive” throughout.

With `CN(C)CCOC(C)(c1ccccc1)c1ccccn1` (configuration not stated), the Potency result in [3], in [4], in [5] and in test [6] was “inactive” each time.

Take `O=C1O[C@H]([C@@H](O)CO)C(O)=C1O`: the Potency result in test [2] was “inactive and 34.3 µM (active)”. Also, the Potency entry in test [3], in test [4], in test [5] and in [6] was “inactive” each time.

Take `CC(C)c1c(C(=O)Nc2ccccc2)c(-c2ccccc2)c(-c2ccc(F)cc2)n1CC[C@@H](O)C[C@@H](O)CC(=O)O`: the Potency entry in [2], in test [3], in [4] and in test [6] was “inactive” in each case.
